12-LOX inh: Primary qHTS assay for inhibitors of human arachidonate 12S-lipoxygenase (ALOX12): Round 2 | 1.1% of 580,000 active | AID 1671190, 2021 | Polyunsaturated fatty acid lipoxygenase ALOX12 (Homo sapiens), P18054 | purified 12hLO, xylenol orange hydroperoxide absorbance | Potency, µM (doses to about 108 µM), hits mostly inhibitors
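Hydroperoxide product was detected by ferrous iron/xylenol orange as the 573 to 405 nm absorbance ratio. Arachidonic acid at 40 uM (final) was turned over for 30 min at room temperature by 150 nM human 12hLO, pH 7.0 Hepes buffer, after 15 min compound preincubation.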
POLK inh: qHTS for Inhibitors of Polymerase Kappa; AID 588579, 2011; 0.53% of 400,000 active; DNA polymerase kappa (Homo sapiens), Q9UBT6; purified Pol kappa, fluorescent DNA synthesis assay, 10 min; Potency, µM (series often up to 107 µM), usual class: inhibitors
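50 nM final substrate added after 15 min RT preincubation of 10 nM Pol kappa with compound; fluorescence read at 0 and 10 min.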
POLB inh: qHTS Assay for Inhibitors of DNA Polymerase Beta; P06746; Pol beta primer extension/strand displacement, fluorescence kinetic; Potency, µM (doses to about 114 µM), hits mostly inhibitors; 1.3% of 340,000 active; AID 485314, 2010
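Enzyme-only controls used 10 nM Pol beta; buffer lacking enzyme served as negative control. Compound preincubated 15 min, then 50 nM substrate added; 0 and 10 min reads at room temperature.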
Pol eta inh: qHTS for Inhibitors of Polymerase Eta; DNA polymerase eta (Homo sapiens), Q9Y253; recombinant Pol eta, fluorescent DNA replication assay; Potency, µM (doses to about 114 µM), hits mostly inhibitors; 1.2% of 390,000 active; AID 588591, 2011
Target sequence (Q9Y253 whole entry, looked up): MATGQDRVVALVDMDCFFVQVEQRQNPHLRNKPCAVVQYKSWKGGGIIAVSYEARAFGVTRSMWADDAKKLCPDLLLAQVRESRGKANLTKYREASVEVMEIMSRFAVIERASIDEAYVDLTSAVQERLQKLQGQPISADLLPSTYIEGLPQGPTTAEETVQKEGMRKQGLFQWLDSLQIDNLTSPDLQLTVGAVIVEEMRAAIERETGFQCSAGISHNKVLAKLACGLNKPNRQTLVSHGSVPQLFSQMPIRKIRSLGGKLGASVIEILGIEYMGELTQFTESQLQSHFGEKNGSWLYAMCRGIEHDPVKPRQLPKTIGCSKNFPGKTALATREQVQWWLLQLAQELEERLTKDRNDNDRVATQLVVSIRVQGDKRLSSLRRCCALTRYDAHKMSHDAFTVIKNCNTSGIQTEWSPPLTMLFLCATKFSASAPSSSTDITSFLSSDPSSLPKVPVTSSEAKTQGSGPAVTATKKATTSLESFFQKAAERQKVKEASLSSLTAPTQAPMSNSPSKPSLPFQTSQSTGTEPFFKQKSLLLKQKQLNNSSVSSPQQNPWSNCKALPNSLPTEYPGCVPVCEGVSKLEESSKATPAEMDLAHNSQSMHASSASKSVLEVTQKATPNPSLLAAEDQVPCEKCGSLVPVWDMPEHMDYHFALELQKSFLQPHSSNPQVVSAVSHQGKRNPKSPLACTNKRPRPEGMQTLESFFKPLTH
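Fluorescent replication assay: 50 nM final substrate added after a 15 min room-temperature compound preincubation with 10 nM enzyme. Signal taken at 0 min and again at 10 min.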
PI5P4Ka inh: qHTS for Inhibitors of phosphatidylinositol 5-phosphate 4-kinase (PI5P4K); max response, %; Phosphatidylinositol 5-phosphate 4-kinase type-2 alpha (Homo sapiens), P48426; PI5P4Kalpha enzyme, ADP-Glo luminescence, 60 min; active compounds read low; 1.2% of 330,000 active; active means max response of -50% or lower; inconclusive means between -30% and -50%; inactive means -30% or higher; further: value at the top dose of about 77 µM
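ADP-Glo luminescence end-point after a 60 min room-temperature kinase reaction. PI5P4Kalpha and substrate in HEPES pH 7.4 buffer with EGTA, 0.1% CHAPS and 5% DMSO; ATP at 5 microM final.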
Pol iota inh: qHTS for Inhibitors of Polymerase Iota. Potency, µM (titrated, usually from 115 µM), usual class: inhibitors. 1% of 390,000 active. DNA polymerase iota (Homo sapiens), Q9UNA4. Pol iota fluorescent replication assay, 10 min
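Pol iota at 10 nM preincubated 15 min with compounds at room temperature; reaction started with fluorescent substrate, 50 nM final. Fluorescence read kinetically at 0 and 10 min; buffer-only wells as negative control.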
A number is an active result. Sampled rows, rich in hits. Any-hit rate of the full collection: about 2.9%. Unless noted, the call rests on the fitted dose curve; in most records, active means well fitted inhibition curve with a large enough effect; inconclusive means small, poorly fitted or top-dose-only effect, or another doubt; inactive means no such curve, though single readings can be large or run the other way.

Results for Cc1ccc(C(=O)N2CCC(n3cc(-c4nc(C(C)C)no4)nn3)CC2)cc1F ?
12-LOX inh: inactive

What do the screens show for `Oc1cc(CNCc2ccccc2)c(O)cc1CNCc1ccccc1`?
12-LOX inh: inactive; POLK inh: 79.4µM; Pol eta inh: inconclusive; PI5P4Ka inh: -55.9; Pol iota inh: inconclusive

Results for O=C(CN(Cc1ccco1)C1CC1)NC1CCCC1 ?
12-LOX inh: inactive

What do the screens show for `CC(=O)N1C(=O)/C(=C2\SC(=S)N(NS(=O)(=O)c3ccc(C)cc3)C2=O)c2ccccc21`?
12-LOX inh: 45µM; POLK inh: inactive; POLB inh: inactive; Pol eta inh: inactive; PI5P4Ka inh: inactive; Pol iota inh: inconclusive

How did N#Cc1cccc(C(=O)Nc2ccc(S(=O)(=O)Nc3nccs3)cc2)c1 do in these assays?
12-LOX inh: inactive; POLK inh: inactive; Pol eta inh: inactive; PI5P4Ka inh: inactive; Pol iota inh: inactive

Results for O=C(NCc1ccccc1)C1=C[C@@H](c2ccc(Br)cc2)C[C@@H](OCCCCO)O1 ?
12-LOX inh: inconclusive; POLK inh: inactive; POLB inh: inactive; Pol eta inh: inactive; PI5P4Ka inh: inactive; Pol iota inh: inactive

Results for CCCCn1nc(C(=O)Nc2c(C)cccc2CC)c2ccccc2c1=O ?
12-LOX inh: inactive

What do the screens show for `Cc1cc(C)n(CC2(Cn3cc(C4CCCNC4)nn3)CC2)n1` (configuration not stated)?
12-LOX inh: 14µM

What do the screens show for `O=C(O)/C(=C\c1ccccc1OC(F)F)c1ccc(-c2ccccc2)cc1`?
12-LOX inh: inconclusive; POLK inh: inactive; POLB inh: 56.2µM; Pol eta inh: inactive; PI5P4Ka inh: inactive; Pol iota inh: inactive

What do the screens show for `CN(C)/C=C/c1c([N+](=O)[O-])c2ccc(O)cc2n1-c1ccccc1`?
12-LOX inh: inactive; POLK inh: inactive; POLB inh: inactive; Pol eta inh: inactive; PI5P4Ka inh: -59; Pol iota inh: inactive

What do the screens show for `CCOc1cc(/C=C2\SC(=S)N(NS(=O)(=O)c3ccc(C)cc3)C2=O)ccc1O`?
12-LOX inh: inconclusive; POLK inh: inconclusive; Pol eta inh: inconclusive; PI5P4Ka inh: -59; Pol iota inh: inconclusive

What do the screens show for `NC1=NC(=O)/C(=C\c2ccc(-c3ccccc3[N+](=O)[O-])o2)S1`?
POLK inh: inconclusive; Pol iota inh: 20µM

How did Cc1cc(C(=O)COC(=O)C(C)NC(N)=O)c(C)n1Cc1ccco1 (configuration not stated) do in these assays?
12-LOX inh: inactive; POLK inh: inactive; POLB inh: inconclusive; Pol eta inh: inactive; PI5P4Ka inh: inactive; Pol iota inh: inconclusive

What do the screens show for `COc1ccc(CN2C(=O)C(n3ccc4ccccc43)c3cc(OC(F)(F)F)ccc32)cc1` (configuration not stated)?
12-LOX inh: 40µM

How did COc1ccccc1CNc1nc(-c2ccccc2)cs1 do in these assays?
12-LOX inh: 14µM

How did O=C(CSc1ccc2nnc(-c3cccc(F)c3)n2n1)NCc1ccco1 do in these assays?
12-LOX inh: inconclusive; POLK inh: inactive; POLB inh: 79µM; Pol eta inh: inactive; Pol iota inh: inconclusive

How did Cc1c(Cc2ccccc2)sc(NC(=O)c2ccco2)c1C(N)=O do in these assays?
12-LOX inh: inactive; POLK inh: inactive; POLB inh: inactive; Pol eta inh: inactive; Pol iota inh: inactive

What do the screens show for `O=C(COC(=O)c1ccccn1)Nc1nccs1`?
12-LOX inh: inactive; POLK inh: inactive; POLB inh: inactive; Pol eta inh: inactive; PI5P4Ka inh: inactive; Pol iota inh: inactive

Results for CC(=O)c1c(C)[nH]c(-c2csc(NCC(C)C)n2)c1C ?
12-LOX inh: inactive

What do the screens show for `CCCNC(=O)CN(C)C(=O)NC(c1ccc(CC)cc1)C(C)C` (configuration not stated)?
12-LOX inh: inactive

Results for CCn1c(N2CCN(Cc3ccc(F)cc3)CC2)nc2c1c(=O)[nH]c(=O)n2C ?
12-LOX inh: inactive

Results for CC(C)(C)C(=O)COc1cccc(S(C)(=O)=O)c1 ?
12-LOX inh: inactive

Results for O=C(Nc1nccs1)c1cc(-c2ccccc2)nc2ccccc12 ?
12-LOX inh: inactive; POLK inh: inactive; POLB inh: inactive; Pol eta inh: inactive; PI5P4Ka inh: inactive; Pol iota inh: inactive

Results for N#Cc1cccnc1NCCNC(=O)Nc1cn[nH]c1 ?
12-LOX inh: inactive

Screening data deposited in PubChem by National Center for Advancing Translational Sciences (NCATS).
